Pf Dd2 growth = qHTS Primary assay for Inhibitors of Plasmodium falciparum Dd2 growth in vitro; P. falciparum Dd2 growth, SYBR Green, 72 h; Potency, µM (series often up to 28.9 µM), inactives show at the top dose activity, negative = inhibition, actives largely listed as inhibitors; 4.3% of 120,000 active; active = well fitted inhibition curve with a large enough effect;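 note: plate controls were DMSO vehicle for no effect and reference drug for full effect; nearly all actives have a fitted effect of over 65% in size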
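Infected erythrocytes (Dd2, 0.3% parasitemia, 2.5% hematocrit final) are added to compound in RPMI-1640/Albumax II medium, grown 72 h at 37C in low oxygen, then lysed with saponin/Triton-X containing SYBR Green and read by fluorescence.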
* = called active by the depositor; i = inactive; [ ] = another dose, or the depositor's remark. This is one part of a sample in which hits are shown more often than they occur. Potency is the fitted concentration of half-maximal effect.

SMILES	Pf Dd2 growth
Cn1cc(CN2CCC(C3CCN(S(C)(=O)=O)CC3)C2)c2ccccc21 (stereo not given)	3.55µM*
CCOC(=O)c1cccc(NC(=O)N2CC[C@@H](CC(=O)NCc3cccc4ccccc34)[C@@H](CC)C2)c1	-13.0%
Cc1csc(NC(=O)[C@@H]2CCC[C@@H](NCc3cccnc3)CN(C)C(=O)C2)n1	i
CCc1ccc(CN(Cc2ccco2)c2cnc(S(C)(=O)=O)nc2C(=O)Nc2cccc(C)c2)cc1	11.2µM*
Cc1ccc(N2CCC3(CCCN3Cc3ccc4nsnc4c3)CC2)nn1	12.6µM*
CCCc1ccc(C2Sc3ccccc3NC3=C2C(=O)c2ccccc23)cc1 (stereo not given)	3.16µM*
O=C(NCc1csc(-c2cnccn2)n1)C(c1cccnc1)N1CCOCC1 (stereo not given)	5.3%
COCCOc1ccc(C(=O)N[C@@H]2CN(C(=O)NCc3ccccc3)CCC[C@H]2O)cc1	17.1%
CCc1noc(-c2cn(C3CCN(C(=O)c4ccc(OC)cc4)CC3)nn2)n1	i
CC(C)c1ccc(CC(=O)N2CCCc3ncc(C(=O)Nc4ccccc4)cc32)cc1	-8.2%[44.1 µM]
COc1ccc(NC(=O)C2Cc3ccccc3CN2S(=O)(=O)c2ccccc2)cc1OC (stereo not given)	-24.6%
CCC(C)Cn1c(COc2ccc(OC)cc2)nc2ccccc21 (stereo not given)	i
Cc1cccc(C(=O)N2C[C@@H]3CCCN4CCC[C@@H]([C@H]34)[C@H]2CCCC(=O)N2CCOCC2)c1	-9.0%
Cc1ccc(NC(=O)c2c(NC(=O)c3ccccc3)sc3c2CCC3)cc1	i
CNC(=O)[C@@H]1C[C@H](Oc2ccccc2)CN1C(=O)Nc1ccccc1	-8.3%
Cc1cc2c(n1-c1ccc(C(=O)NCc3ccc(OC(C)C)cc3)cc1)CCCC2	-13.4%
CCC(c1nc(-c2ccc(C)nn2)no1)n1cccn1 (stereo not given)	-3.3%
Cc1cccc(Cn2c(CN3CCC(C(=O)NC(C)C)CC3)cc3ccccc32)c1	-17.8%
O=C(c1ccco1)N1CCN(C(=O)C2CCc3ncc(-c4ccsc4)n3C2)CC1 (stereo not given)	-17.8%
CCn1cc(S(=O)(=O)c2cc(C)cc(C)c2)c(=O)c2cc(F)c(N3CCC(C)CC3)cc21	i
COc1ccc(-c2nc(C3CC3)nc3c2CN(C(=O)c2ccccc2F)CC3)cc1	-11.3%
CCc1ccc2oc(C(=O)Nc3cccc(Cl)c3C)cc(=O)c2c1	70.2%
CN1CCN(c2cc(=O)c3ccnc(N4CCN(c5ccccn5)CC4)c3o2)CC1	-14.0%[44.1 µM]
Cc1cc(C)n(CCc2nc3c4ccccc4nc(SCc4ccc(F)cc4)n3n2)n1	-8.3%
Cc1ccc(C)c(CN2CCn3c(nn(Cc4ccccc4C)c3=O)C2=O)c1	-17.2%
SMILES	Pf Dd2 growth
N#Cc1cccnc1N1CCN(Cc2ccc(F)c(F)c2)C(CCO)C1 (stereo not given)	-10.9%
Cc1occc1C(=O)N1CC[C@@H]2CN(S(C)(=O)=O)[C@@H]2C1	24.3%
COc1cc2c(C(=O)N3CCN(c4cccc(C(F)(F)F)c4)CC3)cn(CC(C)C)c(=O)c2cc1OC	8.91µM*
Cc1ccc(Cl)cc1N1CCN(C(=O)c2cc3c(=O)n(C)c4ccccc4c3s2)CC1	32.0%[5.79 µM]
Cc1noc([C@@H]2CN(C(=O)c3ccc(C(C)C)cc3)C[C@H]2CO)n1	-0.4%
CC(C)CCN1CC[C@H](c2nc3ccccc3[nH]2)C1	i
O=C1NCCCCCCN(C(=O)c2ccoc2)[C@H]2C[C@H](C(=O)N3CCN(c4ccccn4)CC3)C[C@@H]12	i
CCOc1ccc(CN2C(=O)C3(CCOCC3)CC2c2nnnn2C(C)(C)C)cc1 (stereo not given)	-15.1%
O=C(NCc1cccs1)c1ccc(Cn2c(SCc3ccc(F)cc3)nc3cccnc32)cc1	-19.4%
CC(C)COc1cc(=O)n2c(c1C(=O)NC1CCN(C)CC1)CCCCC2	27.9%
COc1ccc(C2Cn3nnc(-c4nc(-c5ccc(Cl)cc5)no4)c3CO2)cc1 (stereo not given)	i
COc1ccc(NC(=O)N2C[C@@H]3C[C@H](C2)c2c(NS(=O)(=O)c4ccccc4)ccc(=O)n2C3)cc1	26.1%
O=C1COc2ccc(-c3ccsc3)nc2CN1Cc1ccc(C(F)(F)F)cc1	7.94µM*
CCC(=O)NCC1c2cc(OC)c(OC)cc2CCN1C(=O)Nc1cccc(C)c1 (stereo not given)	i
CCOc1ccc(-c2nnc(SCC(=O)c3ccc(Br)cc3)n2-c2ccccc2)cc1	i
CCC(O)c1cc2n(n1)CCN(C(=O)CCc1cn3ccccc3n1)C2 (stereo not given)	-5.0%
CSc1ccc(-c2ccc(=O)n3c2[C@@H]2C[C@@H](CN(S(C)(=O)=O)C2)C3)cc1	-14.4%[44.1 µM]
Cc1ccc(CC(=O)N2CCCN(S(C)(=O)=O)c3ccccc32)cc1	10.2%
O=S(=O)(c1cccc(F)c1)N1CC(c2nnc(-c3ccncc3)o2)C2(CCOCC2)C1 (stereo not given)	-23.1%
COc1ccc(CNC(=O)N2CCC(c3noc(-c4ccccn4)n3)C2)cc1 (stereo not given)	-0.9%[5.79 µM]
Cc1ccc(S(=O)(=O)c2nc(-c3cccc(C)c3)oc2N2CCN(c3ccccc3)CC2)cc1	10µM*
O=C(NCCOc1ccccc1)[C@@H]1C[C@@H](c2ccc(F)cc2)N([S+](=O)([O-])c2cccnc2)C1	-22.0%
CCOC(=O)c1ccc(N2C(=O)c3n[nH]c(C)c3C2c2cccc(Br)c2)cc1 (stereo not given)	12.6µM*
CC(=O)N1CCC(NC[C@H]2O[C@H](Cc3cc(COc4ccccc4)on3)CC[C@@H]2O)CC1	i
Cc1ccc(C)c(N2CCN(S(=O)(=O)c3ccc4c(c3)CCCN4C(=O)C3CCC3)CC2)c1	5.9%
SMILES	Pf Dd2 growth
Cc1ccc(-n2c(-c3ccco3)nc3c(cnn3-c3ccc(C)cc3)c2=O)cc1	11.2µM*
COc1ccc(CN2CCc3nc(C(C)C)nc(-c4ccc(O)cc4)c3C2)cc1	8.91µM*
COc1cccc(CN2C(=O)OC3(CCN(Cc4ccc(F)cc4)CC3)C2(C)c2cccnc2)c1 (stereo not given)	0.794µM*
COc1ccc(C(=O)N2CC[C@@H]3CN(c4cnccn4)[C@@H]3C2)c(OC)n1	-8.1%
Cc1ccc(Cn2c(C(=O)NCc3ccccc3Cl)cc3sccc32)cc1	11.2µM*
CC1=C[C@@H](CN2CCC(C(N)=O)CC2)[C@H](C(C)C)C[C@H]1Cc1nnc(-c2cccnc2)o1	i
Cc1ccc(NC(=O)C(=O)NCC(c2cccnc2)N2CCOCC2)cc1Cl (stereo not given)	-11.9%
O=C(c1ccc(Cl)cc1)N1CCc2c(n(Cc3cccnc3)n(-c3ccccc3)c2=O)C1	26.9%
CCOc1ccccc1CN1CCC2(CCN(CCC(C)C)CC2)Oc2ccccc21	1µM*
CN(C)C[C@@H]1CN(c2ncccn2)C[C@H]1NC(=O)c1c(F)cccc1F	0.4%
CC1=C[C@@H](CN2CCC(C(N)=O)CC2)[C@H](C(C)C)C[C@H]1Cc1nnc(-c2ccccc2F)o1	i
CN1c2cc(C(=O)N3CCN(c4ccc(F)cc4)CC3)ccc2C(=O)N2CCCCCC21 (stereo not given)	i
CCC(=O)N1CCC(N(C(=O)COC)C2CCOCC2)CC1	i
CCCNC(=O)N1CCc2cc(OC)c(OC)cc2C1CNC(=O)c1ccccc1C (stereo not given)	8.91µM*
CCCN(CC1CC1)C(=O)C1CCc2ncc(-c3ccc(F)cc3)n2C1 (stereo not given)	i
CCC(=O)N1CCc2cc(Br)cc(S(=O)(=O)CCC(=O)Nc3cccc(CC)c3)c21	i
COc1ccc(-c2cc(N3CCC(NC(=O)c4ccccc4C)C3)n[nH]2)cc1 (stereo not given)	i
CC1=C(C(N)=O)C(c2cccc(C)c2)n2nc(-c3ccc(Cl)cc3)nc2N1 (stereo not given)	3.5%
Cc1nn(C)c(C)c1S(=O)(=O)N(CC(=O)NCCc1ccc(Cl)cc1)c1ccc(C(C)C)cc1	11.2µM*
CNC(=O)c1cc[nH]c1C1CCCN(C(=O)c2ccc(C)[nH]c2=O)C1 (stereo not given)	1.5%
Cc1cccc(NC(=O)Cn2ccn3nc4c(c3c2=O)CCCC4)c1C	i
CCOC(=O)c1ccccc1NC(=O)Nc1cc2c(cc1N1CCCC1)n(C)c(=O)n2C	-38.6%
Cc1cc(Cl)ccc1OCC(=O)N1[C@@H]2CC[C@H]1CC(NC(=O)c1ccc(F)cc1)C2 (stereo not given in full)	i
Cc1nc(-c2c3n(c(=O)n(CC(=O)Nc4ccccc4Cl)c2=O)CCCC3)no1	7.3%
COCCNC(=O)C[C@@H]1C[C@@H](C(C)C)[C@H](CNC(=O)c2cnccn2)C=C1C	2.2%[44.1 µM]
